ChEMBL document CHEMBL3988442, “University of Dundee, Small-Polar-MMV Screening Library” (2021)
In all, about 48,000 compounds went through this assay and about 13,000 (27%) showed an effect of 50% or more. Some of the results follow.

Tested on: Wolbachia pipientis
Assay: Anti-Wolbachia Cell-Based Screen
Format: functional
Parameters: scale not given: in the data most compounds retested in dose-response had high values
Details: 5 µM

Row | SMILES | Percent Effect
1 | Cn1cc(CN2CCc3ncn(C)c3C2COCc2ccccc2)cn1 (configuration not stated) | 0.114%
2 | Cc1cn[nH]c1C1CCCCN1C(=O)CCN1CCCCCC1 (configuration not stated) | -3.23%
3 | O=S(=O)(CCCn1cncn1)Cc1ccccc1Cl | -3.419%
4 | COc1ccccc1-n1nc(CC(C)C)nc1CSc1nnc(N)s1 | 106.5%
5 | COCC1(NC(=O)Nc2nc(C)ns2)CCCC1 | -4.167%
6 | COc1nc(C)c(C(=O)N2CCc3[nH]nc(C4CCCC4)c3C2)s1 | -0.6209%
7 | CCc1ccsc1C(=O)N1CCS(=O)(=O)CC1 | -3.186%
8 | CC(=O)N[C@@H]1CN(C(=O)c2csc(C(C)C)n2)C[C@H]1C(C)C | -24.56%
9 | COc1ccccc1C(C)CC(=O)N1CC[C@H](O)C1 (some centres not stated) | 18.86%
10 | c1csc(N2CCCN(Cc3nc(C4CC4)no3)CC2)n1 | -5.415%
11 | CCC(=O)Nc1cccc(OCC(=O)N(C)Cc2nccn2CC)c1 | -14.09%
12 | CC(NC(=O)N1CCC2(C1)OCCO2)c1cccc(Cl)c1 (configuration not stated) | -15.89%
13 | Cc1ccc(-n2c(COC(C)C)n[nH]c2=O)cc1 | -8.363%
14 | Cn1ccnc1CN1CCN2C[C@H](OCc3ccccc3)C[C@H]2C1.O=C(O)C(F)(F)F.O=C(O)C(F)(F)F | -3.164%
15 | CN1CCN(C2CCN(CCCOc3ccc(F)cc3)CC2)C1=O | 81.83%
16 | COc1ccc(S(=O)(=O)NC(=O)COC2CCCCC2)cc1 | 100.4%
17 | CN1C(=O)CC(C(=O)O)C12CCN(Cc1cc(Cl)ccc1F)CC2 (configuration not stated) | -0.96%
18 | CCCn1ccc(C(=O)N2CCOC(c3nc(-c4cccs4)no3)C2)n1 (configuration not stated) | 4.055%
19 | Cc1c(Cl)cccc1NC(=O)N1CCC2(CC1)NC(=O)CC2C(=O)O (configuration not stated) | -2.177%
20 | Cc1oncc1C(=O)N1CCC2(CC1)CC(c1ccccc1)C(=O)N2C (configuration not stated) | -5.401%
21 | Cn1cc(C[C@H]2[C@H](O)CCN2C(=O)C2CCOCC2)cn1 | -4.576%
22 | O=C(c1ccncc1)N1CCC2(CC1)CCN(C(=O)c1cccnc1)C2 | 102.3%
23 | CC1CN(C(=O)c2cnn(-c3ccccn3)c2C(C)C)CC(C)(C)O1 (configuration not stated) | 3.589%
24 | CCC(CO)N(Cc1ccco1)C(=O)c1ccccc1NC (configuration not stated) | -1.044%
25 | CN1C[C@@H](F)[C@@H](OCc2nc3ccccc3[nH]2)C1 | -2.12%
26 | CNc1ccc(CC2CCCN(C(=O)c3cnc(C)nc3)C2)nn1 (configuration not stated) | 2.499%

Row | SMILES | Percent Effect
27 | Cc1nc(-c2ccccc2)nc2c1CCN(Cc1nccn1C)CC2 | 118.4%
28 | O=C(NC1CCN(c2ccc(-c3ccccc3F)nn2)C1)C1CCC1 (configuration not stated) | -17.95%
29 | CN(C)CCN1CCO[C@@H]2CCN(C(=O)c3cccn3C)CC[C@H]21 | 111.2%
30 | Cc1ccccc1OC1CCN(S(=O)(=O)c2c(C)n[nH]c2C)CC1 | 120.4%
31 | CC(C)(C)c1ncc(C(=O)NCCSc2ccccn2)c(O)n1 | 2.392%
32 | CCc1ccc(CN2CC[C@@H]3CN(S(C)(=O)=O)CCO[C@@H]3C2)o1.O=C(O)C(F)(F)F | 2.069%
33 | O=C(C(O)c1ccccc1Cl)N1CCCN(Cc2cccnc2)CC1 (configuration not stated) | -0.1768%
34 | COc1ccccc1CC(=O)NS(=O)(=O)c1ccc(C(N)=O)cc1 | 6.119%
35 | CCC(C)NC(=O)c1ccc(CNC(=O)COC)cc1 (configuration not stated) | 4.124%
36 | CC(O)(CN1CCC(O)CC1)c1cccc(C(F)(F)F)c1 (configuration not stated) | 104.1%
37 | CC(C)(CNC(=O)C1CCCCN1S(C)(=O)=O)N1CCOCC1 (configuration not stated) | 1.375%
38 | COc1ccc2c(c1)s/c(=N\C(=O)CSCC(=O)Nc1nccs1)n2C | -4.566%
39 | COc1cc(CN(C)C(C)c2ccccn2)cc2c1OCO2 (configuration not stated) | -21.63%
40 | CCOc1ccc(S(=O)(=O)NCCc2ccc(N(C)C)cc2)cc1F | 9.493%
41 | Cc1nc2c(s1)C(N(C)C(=O)NCCCC(C)(C)CO)CCC2 (configuration not stated) | -8.844%
42 | Cc1cccc(C)c1NCc1noc(C2CC2)n1 | -19.13%
43 | Cc1cc(C(=O)N2CCCCC2c2nc(C)cs2)[nH]n1 (configuration not stated) | 5.063%
44 | Cc1nc(C)n(CC2CCCCN2CCCN2CCCC2=O)n1 (configuration not stated) | -1.453%
45 | Cc1ccc(-c2cc(CN(CC(N)=O)CC(C)C)on2)cc1 | -24.63%
46 | CC(CNC(=O)c1ccc(C#N)cc1)N1CCc2ccccc21 (configuration not stated) | -4.664%
47 | CCc1nc(N2CCN(Cc3ncccc3C)CC2)c2cnn(C)c2n1 | 1.339%
48 | CCC(NCc1nccn1C)c1nc(C(F)(F)F)cs1 (configuration not stated) | 20.15%
49 | CN(Cc1ccccc1)CC(C)(C)NC(=O)c1ccon1 | 7.047%
50 | O=C1CCCN1Cc1noc(-c2ccc(Cl)cc2)n1 | 123.5%
51 | CCn1c(CN2CCCC(O)(c3ccc(F)cc3)CC2)cnc1SC.O=C(O)CC(O)(CC(=O)O)C(=O)O (configuration not stated) | 110.7%
52 | CCS(=O)(=O)N1CCC(OCCCc2ccccc2)C1 (configuration not stated) | -14.61%

Row | SMILES | Percent Effect
53 | CC(NC(=O)Cn1ccnc1)c1ccc(OCC2CC2)c(F)c1 (configuration not stated) | 47.59%
54 | O=C(CN1CCS(=O)(=O)CC1)NCc1ccccc1F | -2.021%
55 | Cc1cn2nc(N3CCCC3C(=O)N3CCSCC3)sc2n1 (configuration not stated) | -34.07%
56 | CCOc1c(Cl)cc(Cl)cc1CNCCCn1ccnc1 | 7.909%
57 | CCc1cnc(NCC(c2ccncc2)N2CCOCC2)nc1 (configuration not stated) | -11.49%
58 | CC(C)Oc1cccc(F)c1C(C(=O)O)N(C)Cc1ccon1 (configuration not stated) | -4.815%
59 | CC(=O)N1CCN(C(=O)C(C)Nc2ccc3ncsc3c2)CC1 (configuration not stated) | -9.61%
60 | N#Cc1ccc(C(=O)N2CCC3(CC2)C(=O)Nc2ccccc23)cn1 | -3.857%
61 | COc1cc(F)ccc1N(C)Cc1ccccn1 | 9.437%
62 | Cc1sc(-c2ccco2)nc1C(=O)NCC1CCOC1 (configuration not stated) | 3.177%
63 | CCC(NC(=O)c1cccc2[nH]ccc12)C(=O)N1CCOCC1 (configuration not stated) | -2.082%
64 | CC(=O)N1C[C@@H](F)[C@@H](OCc2nc3ccc(C#N)cc3[nH]2)C1 | -0.3332%
65 | CS(=O)(=O)c1ccc(-c2nc(C(=O)N3CCCC3)n3ccccc23)cc1 | 91.51%
66 | Cc1ccc(CN2CCc3[nH]nc(C(=O)N4CCN(C)CC4)c3C2)o1.O=C(O)C(F)(F)F.O=C(O)C(F)(F)F.O=C(O)C(F)(F)F | -23.43%
67 | Cc1ccc(-c2ccnc(NC(C)c3n[nH]c(C)n3)n2)c(C)n1 (configuration not stated) | -0.9271%
68 | O=C(O)C(F)(F)F.O=c1ccc2c(n1CC1CCOCC1)CCN(Cc1ccoc1)CC2 | 125.5%
69 | Cl.N[C@@H](Cc1ccccc1)c1nnc(S(=O)(=O)Cc2cccc(Cl)c2)o1 | 90.15%
70 | CC1(C)CC(N(Cc2ccccc2)Cc2c[nH]cn2)CC(C)(C)N1.O=C(O)CC(O)(CC(=O)O)C(=O)O | 113.6%
71 | Fc1ccc(CN2CCC(c3noc(-c4cnccn4)n3)CC2)cc1F | 155.5%
72 | Cc1n[nH]c(C)c1CN(C)C(C(=O)O)c1ccc2c(c1)OCO2 (configuration not stated) | 109.5%
73 | CC(C)(C)NC(=O)CN1CCCN(Cc2cc(C#N)ccc2F)CC1 | -2.969%
74 | CC(O)CN1CCN(C(=O)c2cn(-c3ccccc3Cl)nn2)CC1 (configuration not stated) | 5.18%
75 | CN(C)C(=O)N1CCCC2(CCN(Cc3ccc(Cl)c(F)c3)C2)C1 (configuration not stated) | 2.484%
76 | NC(=O)C1CCN(CCc2ccc(NC(=O)C3CCC3)cc2)CC1 | -0.7709%
77 | O=C(C1CC1)N1CCN(c2ccc(-n3cncn3)nn2)CC1 | 7.785%
78 | CN(C)CCn1nc(C2CCN(S(=O)(=O)N(C)C)C2)c2cccnc21 (configuration not stated) | 111.8%

Row | SMILES | Percent Effect
79 | Cc1nsc(N2CCN(CC(=O)NCc3ccc(F)cc3)CC2)n1 | -5.243%
80 | CCN1C(=O)C(c2ccccc2)CC12CCN(c1ncccn1)CC2 (configuration not stated) | -1.132%
81 | N#Cc1ncn(CCS(=O)(=O)c2ccccc2)n1 | 11.97%
82 | COc1cccc(-c2noc(C3CCN(Cc4ccncc4)C3)n2)c1 (configuration not stated) | 126.2%
83 | Cn1ncc2c(=O)[nH]c(CN3CCCc4cc(F)cc(F)c43)nc21 | -18.5%
84 | c1ccc(OCCNc2ncnc3sc4c(c23)CCNC4)cc1 | 38.96%
85 | O=C([C@H]1COC[C@H]2CN(Cc3ccco3)C[C@H]21)N1CCCO1 | -9.766%
86 | O=C(C1CN(c2ncc(F)cn2)CC12CCOCC2)N1CCOCC1 (configuration not stated) | -0.101%
87 | COc1ccc(Cc2nnc(SC)o2)cc1OC | -1.582%
88 | CC1Cc2ccccc2N1Cc1occc1C(=O)O (configuration not stated) | -32.9%
89 | Clc1cc(NCc2nccs2)nc2[nH]ccc12 | 109.6%
90 | CC(=O)N1CCn2c(COCc3csc(C)n3)cnc2C1C (configuration not stated) | 17.55%
91 | O=C(C1CCCOC1)N1CCCCc2ccccc21 (configuration not stated) | -3.66%
92 | CNC(=O)C1CCN(c2nc3nc[nH]c(=O)c3s2)CC1 | 82.12%
93 | CC(C)C(=O)NC1CCCN(C(=O)c2cc(Cl)ccc2O)C1 (configuration not stated) | 122.5%
94 | CCn1cnnc1CNC(=O)N1CCOC(c2ccc(Cl)cc2)C1 (configuration not stated) | -28.88%
95 | Cn1ncc2c(N3CCCN(C(=O)c4ccsc4)CC3)ncnc21 | 109.6%
96 | Cc1cnc(-c2cccc(-c3ccn(CCCO)n3)c2)nc1N(C)C | 89.78%
97 | O=C(O)[C@@H]1CN(C(=O)c2ccc(Cl)cc2)C[C@H]1c1cccc(F)c1 | 111.8%
98 | Cc1cccc2c1nc1n2[C@@H](CNC(=O)c2cncnc2)COC1 | -4.11%
99 | Cc1cnccc1-c1cnn(CCNC(=O)C(C)(C)C)c1C1CC1.Cl | 128.5%
100 | CC(Sc1nnnn1C1CCOCC1)C(=O)NC1CCCCC1 (configuration not stated) | -2.14%
101 | CCc1noc(CCCC(=O)Nc2cc(C(F)(F)F)c[nH]c2=O)n1 | 7.764%
102 | CCN(CC)c1ccc(CNC(=O)c2ccccn2)cn1 | 19.52%
